High-throughput results: PubChem BioAssay, National Center for Advancing Translational Sciences (NCATS)
D3 antag: D3 dopamine receptor (human) antagonism; P35462; D3R cells, DiscoveRx beta-arrestin luminescence, antagonist mode; active compounds read low; max response, negative = inhibition, %; 360,000 tested, 2.5% active; in the data active means max response below about -50%; inconclusive means no clear call, values can overlap the other calls; further: on the % scale 0 is the no-effect control and ±100 the full control effect
Target sequence (P35462 whole entry, looked up): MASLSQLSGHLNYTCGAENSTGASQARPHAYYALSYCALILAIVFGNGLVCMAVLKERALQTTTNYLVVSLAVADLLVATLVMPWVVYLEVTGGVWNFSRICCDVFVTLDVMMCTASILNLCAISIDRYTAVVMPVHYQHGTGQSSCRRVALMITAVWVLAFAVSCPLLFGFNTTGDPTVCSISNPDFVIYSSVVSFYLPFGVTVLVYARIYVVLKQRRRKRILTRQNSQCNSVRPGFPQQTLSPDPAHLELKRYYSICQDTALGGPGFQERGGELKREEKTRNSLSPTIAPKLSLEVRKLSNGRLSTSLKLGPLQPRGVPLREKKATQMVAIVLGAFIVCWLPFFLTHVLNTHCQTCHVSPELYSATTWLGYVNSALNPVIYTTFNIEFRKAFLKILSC
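Cells plated overnight at 1500 cells/well, then exposed to library compounds with dopamine controls for 90 minutes at 37 degrees C. DiscoveRx reagent added for 30–60 minutes at room temperature; luminescence read, quantitative HTS format.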
D1 antag: antagonists of human D1 dopamine receptor; P21728; HEK293 TREx D1 cells, calcium flux, dopamine EC80; active compounds read low; activity change, negative = inhibition, % at 10 µM; 360,000 tested, 3.2% active; AID 504652; in the data active means activity change below about -30%; further: on the % scale 0 is the no-effect control and ±100 the full control effect
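Kinetic fluorescence of a calcium dye serves as the read-out. D1-expressing Hek293 Trex cells, induced overnight at 30 C, are exposed to compound for 180 s before an EC80 dopamine addition, then read 180 s further.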
D1 ag: activates the human D1 dopamine receptor; P21728; AID 504660; HEK293 T-REx D1 cells, calcium flux, agonist mode; 360,000 tested, 1% active; activation, % at 2 µM; in the data active means activation above about 30%; further: 0% is about no effect
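Tetracycline-induced HEK293 TREx D1 cells, force-coupled to calcium signalling, were dye-loaded with a no-wash calcium kit. Compound was pin-added after a 10 s baseline. Fluorescence was read kinetically at 1 cycle/s for 180 s, with calcium rises flagged as agonism.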
D1 potentiator: human D1 dopamine receptor positive modulation. HEK293 TREx D1 cells, calcium flux, dopamine EC20 potentiation. potentiation, % at 10 µM. 360,000 tested, 0.036% active. AID 504651; in the data active means potentiation above about 30%; further: 0% is about no effect
D3 ag: D3 dopamine receptor (human) agonism; max activation, %; 410,000 tested, 0.58% active; P35462; D3R DiscoveRx beta-arrestin cells, luminescence, 90 min; in the data active means max activation above about 30%; further: 0% is about no effect
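Agonist mode: compounds and dopamine controls were applied to plated cells for 90 min at 37 degrees C after an overnight attachment at 1500 cells/well. Luminescent read-out followed 30 - 60 minutes at room temperature with DiscoveRx detection reagent.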
* hit, by the source's call; ? = inconclusive; · = not tested or not shown. A selection: hits, their analogues and other compounds. The true share with any hit is near 6.1%.

SMILES	D3 antag	D1 antag	D1 ag	D1 potentiator	D3 ag
COc1ccc(-c2cc([C@H]3[C@@H]4C=CCC[C@@]4(C)C(=O)N3Cc3ccccc3)ccc2F)cc1OC	16	17	4	0	-1
O=C(NCCc1cccs1)c1ccc(Cl)cc1	-24	-9	1	-3	-16
O=C(CNC(=O)c1ccccc1)OC(CCc1ccccc1)C(=O)Nc1cc(C(F)(F)F)ccc1Cl (stereo unspecified)	·	-37*	8	-6	·
COc1cccc(CNc2ccc([N+](=O)[O-])cc2C)c1	9	-12	1	-5	-7
O=C[C@H](O)[C@@H](O)[C@H](O)[C@H](O)CO	·	·	·	·	10
Cn1c2ccccc2c2c(C(=O)N3CCN(c4cccc(Cl)c4)CC3)cn(C3CCCCC3)c(=O)c21	·	0	8	-2	2
Cc1cccc(-n2nnc(-c3nc(-c4ccccc4)no3)c2N)c1C	·	-5	4	-2	-6
COc1ccc(S(=O)(=O)NCCc2sc3nc(-c4ccc(C)cc4)nn3c2C)cc1C	·	·	2	0	-6
NS(=O)(=O)c1ccc(NC(=S)Nc2ccn(Cc3cccc4ccccc34)n2)cc1	?	-53*	1	2	-8
O=C1C(=O)c2ccccc2C(O)=C1c1ccccc1F	-72*	-8	-1	-2	-41
C=C(C)C(=O)Nc1cccc(C2=NOC3(C2)C[C@@H](C(N)=O)N(C(=O)c2ccc(OC)cc2)C3)c1 (stereo partly specified)	4	-33*	1	-7	3
CCOC(=O)C1=C(O)/C(=C/c2cc(OC)c(O)c(OC)c2)SC1=Nc1ccc(OC)cc1	-8	-64*	17	-14	3
COc1ccc(Br)c(C(=O)Nc2cc3c(cc2N2CCOCC2)n(C)c(=O)n3C)c1	·	8	1	1	-5
NC1=NN=C(N2N=C(c3ccc(Br)cc3)CC2(O)C(F)(F)F)n2ncnc2C1 (stereo unspecified)	-8	-45*	2	-8	-8
Cc1ccc(-c2nc(CS(=O)(=O)CC(=O)Nc3ccc(Br)cc3F)c(C)o2)cc1	·	0	4	-4	-7
Cc1cn2c(=O)cc(COC(=O)COc3ccc(C)c(C)c3)nc2s1	·	-38*	24	-2	0
COc1ccccc1NC(=S)NCC1CCC(CNC(=S)Nc2ccccc2OC)CC1 (stereo unspecified)	-13	-85*	1	0	-2
COc1ccc([C@H]2[C@@H]3C=CCC[C@@]3(C)C(=O)N2Cc2ccccc2)cc1Cl	-55*	31	2	5	-21
O=C1c2cc([N+](=O)[O-])cc3cc([N+](=O)[O-])cc(c23)C(=O)N1c1ccccn1	-76*	6	0	-4	-40
Cn1c(=O)c2c(ncn2CC(O)CNc2ccc(Br)cc2)n(C)c1=O (stereo unspecified)	19	-32*	5	-3	6
C=COC(=O)CSc1snc(SCC(=O)OC)c1C#N	-11	-17	1	-4	2
Cc1ccc2c(c1)c1c(c(=O)n(Cc3ccccc3)c(=O)n1Cc1cccc(F)c1)n2C	·	14	-1	-2	3
CCOc1ccc(C(=O)NCC(c2cccs2)N(C)C)cc1OCC (stereo unspecified)	-59*	12	-1	-7	-7
CCc1ccc(NC(=O)[C@H](NC(=O)[C@@H]2Cc3ccccc3CN2)c2ccccc2)cc1	-101*	0	4	-4	-22
Cc1cccc(OCC(=O)NNC(=O)CCN2CCN(c3ccccc3)CC2)c1C	-83*	·	·	·	-9
SMILES	D3 antag	D1 antag	D1 ag	D1 potentiator	D3 ag
CCOC(=O)c1c(C)[nH]c(C)c1S(=O)(=O)N1CCCC(C(=O)Nc2cccc(CC)c2)C1 (stereo unspecified)	·	4	4	-4	8
CC1=NN(c2ccccc2)C(=O)/C1=C/C=C/C=C/N(C)C	-69*	7	5	0	-16
CCN(Cc1ccncc1)C(=O)c1cc(COc2ccc(C)c(C)c2)on1	16	-23	14	-12	6
O=C(NCCC1CCCC1)c1cccs1	6	-6	1	2	2
Cc1cc(C)cc(NC(=O)Cn2c(C(F)(F)F)nc3ccccc32)c1	·	-24	13	-3	4
COc1ccc(Cl)cc1NC(=O)CN1CCC(n2nnc3cc(C)ccc32)CC1	-23	-37*	2	-8	0
CC(=O)c1cccc(NC(=O)C(OC(=O)c2cccs2)c2ccccc2)c1 (stereo unspecified)	30	-1	9	0	-1
O=C(CCc1ccccc1)NNC(=O)COc1ccc(Br)cc1	2	-12	2	-1	-3
CN(C)CCNC(=O)COc1ccc(C23CC4CC(CC(C4)C2)C3)cc1	0	7	33*	-3	-14
Cc1ccc(S(=O)(=O)N(C)c2ccc(OCC(=O)OCc3cccc(Br)c3)cc2)cc1	-20	·	·	·	-6
CCCC[N+](C)(C)CCC(=O)NC(C)(C)CS(=O)(=O)[O-]	-9	-34*	3	-5	11
Cc1ccc(C)c(NC(=O)c2cnc3sc(N4CCOCC4)nn3c2=O)c1	·	6	1	-3	-46
CCS(=O)(=O)c1nc(S(=O)(=O)c2ccc(Cl)cc2)c(N2CCN(CCO)CC2)s1	-18	5	1	0	-14
CN1CCN(CC(=O)N2CCn3c4c(c5cc(C6CCCCC6)ccc53)CCCC42)CC1 (stereo unspecified)	-65*	-38*	25	-16	3
CCOC(=O)c1c(-c2ccc(OC)cc2)csc1/N=C/C1=C(O)CCCC1=O	-2	-11	37*	-8	5
CC1=CC(C)(C)N2C(=O)C(=Nc3ccc(O)cc3)c3cccc1c32	?	-36*	1	-6	-9
CCCCCCCCOC(=O)c1cc([N+](=O)[O-])c(Sc2ncnc3nc[nH]c23)c([N+](=O)[O-])c1	-55*	·	·	·	-12
Cc1ccnc2nc(C(=O)OCCOc3ccc(Cl)cc3)nn12	10	-37*	7	-4	5
Cc1ccc(C)c(NC(=O)C2(C)CCN2C(=O)C(C)C)c1 (stereo unspecified)	-4	·	·	·	6
CCN(CC)C(=O)Cn1c(=O)n(-c2ccc(Cl)cc2)c(=O)c2c3c(sc21)CCCCC3	·	6	0	0	6
CCN1CCC[C@H]1CNC(=O)c1c(O)c(Cl)cc(Cl)c1OC	-117*	-9	2	-3	-94
COC(=O)c1cc(OC)c(OC)cc1NC(=O)Nc1ccc(OC)cc1	8	2	0	-1	-2
N#Cc1ccc2c(c1)C[C@]1(c3ccsc3)Oc3c(c(=O)oc4ccccc34)C2O1	·	11	4	-2	·
COc1ccc(/C=N/Nc2ccc([N+](=O)[O-])cc2)cc1O	-53*	-15	31*	-11	-10
Cc1cccc(C(=O)Nc2c(C(=O)N3CCN(c4ccc(F)cc4)CC3)oc3ccccc23)c1	·	12	2	-4	-2
COc1ccccc1NC(=O)c1cc(S(=O)(=O)NCCC2=CCCCC2)ccc1F	·	-3	0	-2	3
CCCOC(=O)CSc1nnc(-c2ccccc2)o1	·	3	0	-6	-15
